PubChem BioAssay (NCI)
This is part of a sample that, as a whole, favours compounds with a hit. Of some 83,000 tested, about 20% had one in any assay.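 Percent growth is the endpoint: 0 to 100 indicates growth inhibition (40 means 60% inhibition), 0 means no net growth, and negative values indicate cell death.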 Active and inactive are the calls of the source. The calls were made as follows: active = growth percent below 10; inactive = the rest.

Legend:
Test in all cases: NCI-60 one-dose screen, 48 h (100 = growth as untreated, 0 = no growth, -100 = all killed)
Conditions in all cases: 10 µM unless noted
[1] = test system: DU-145 prostate
[2] = test system: K-562 leukemia
[3] = test system: MALME-3M melanoma
[4] = test system: MDA-MB-231 breast
[5] = test system: RXF 393 renal
[6] = test system: SF-268 CNS
[7] = test system: SF-295 CNS
[8] = test system: SF-539 CNS
[9] = test system: UACC-257 melanoma
[10] = test system: M14 melanoma
[11] = test system: HCT-15 colon
[12] = test system: HT29 colon
[13] = test system: SNB-75 CNS
[14] = test system: SNB-19 CNS
[15] = test system: U251 CNS
[16] = test system: PC-3 prostate
[17] = test system: SK-MEL-5 melanoma
[18] = test system: UACC-62 melanoma
[19] = test system: LOX IMVI melanoma
[20] = test system: SK-MEL-28 melanoma

CC/C=C1/C(=O)C=C[C@@H]1C/C=C\CCCC(=O)O
growth [1]: 98.3% (inactive)
growth [2]: 25.1% (inactive)
growth [3]: 101% (inactive)
growth [4]: 79.4% (inactive)
growth [5]: 110% (inactive)
growth [6]: 92.4% (inactive)
growth [7]: 101% (inactive)
growth [8]: 101% (inactive)
growth [9]: 73.9% (inactive)
growth [10]: 77.5% (inactive)
growth [11]: 72.8% (inactive)
growth [12]: 78.9% (inactive)
growth [13]: 105% (inactive)
growth [14]: 92.1% (inactive)
growth [15]: 64.9% (inactive)
growth [16]: 80.5% (inactive)
growth [17]: 81.5% (inactive)
growth [18]: 30.7% (inactive)
growth [19]: 19.9% (inactive)
growth [20]: 96.9% (inactive)

Cc1ccc(S(=O)(=O)NCC[C@@H]2C[C@H]2c2cc3ccccc3s2)cc1
growth [1]: 101% (inactive)
growth [2]: 85.1% (inactive)
growth [3]: 99.8% (inactive)
growth [4]: 92.5% (inactive)
growth [5]: 103% (inactive)
growth [6]: 93.3% (inactive)
growth [7]: 103% (inactive)
growth [8]: 98.3% (inactive)
growth [9]: 108% (inactive)
growth [10]: 108% (inactive)
growth [11]: 101% (inactive)
growth [12]: 107% (inactive)
growth [13]: 82.7% (inactive)
growth [14]: 95.6% (inactive)
growth [15]: 98.6% (inactive)
growth [16]: 99.8% (inactive)
growth [17]: 102% (inactive)
growth [18]: 68.1% (inactive)
growth [19]: 96.7% (inactive)
growth [20]: 105% (inactive)

COC(=O)c1ccc(CSc2nnc(-c3c(C)nc4ccc(C)cn34)o2)cc1
growth [1]: 106% (inactive)
growth [2]: 82.6% (inactive)
growth [3]: 111% (inactive)
growth [4]: 84.1% (inactive)
growth [5]: 97% (inactive)
growth [6]: 102% (inactive)
growth [7]: 105% (inactive)
growth [8]: 103% (inactive)
growth [9]: 116% (inactive)
growth [10]: 105% (inactive)
growth [11]: 104% (inactive)
growth [12]: 111% (inactive)
growth [13]: 85.9% (inactive)
growth [14]: 94.2% (inactive)
growth [15]: 99.2% (inactive)
growth [16]: 106% (inactive)
growth [17]: 93.8% (inactive)
growth [18]: 89.2% (inactive)
growth [19]: 94.2% (inactive)
growth [20]: 103% (inactive)

N#Cc1c(N2CCNCC2)nc2sc3cc(Cl)c(Cl)cc3n2c1=N
growth [1]: 122% (inactive)
growth [2]: 77.4% (inactive)
growth [3]: 119% (inactive)
growth [4]: 84.1% (inactive)
growth [5]: 19.1% (inactive)
growth [6]: 117% (inactive)
growth [7]: 113% (inactive)
growth [8]: 86.1% (inactive)
growth [9]: 124% (inactive)
growth [10]: 106% (inactive)
growth [11]: 122% (inactive)
growth [12]: 98.7% (inactive)
growth [13]: 62.2% (inactive)
growth [14]: 98.5% (inactive)
growth [15]: 107% (inactive)
growth [16]: 94.2% (inactive)
growth [17]: 89.9% (inactive)
growth [18]: 82.6% (inactive)
growth [19]: 93.5% (inactive)
growth [20]: 120% (inactive)

O=C(N/N=C/C=C/c1ccc([N+](=O)[O-])o1)c1cc2ccccc2cc1O
growth [1]: -21.7% (active)
growth [2]: 4.52% (active)
growth [3]: -68% (active)
growth [4]: -15.9% (active)
growth [5]: -63.2% (active)
growth [6]: -20.3% (active)
growth [7]: 14.4% (inactive)
growth [8]: -83.6% (active)
growth [9]: -56.3% (active)
growth [10]: -100% (active)
growth [11]: -12.3% (active)
growth [12]: -11.7% (active)
growth [13]: 43.4% (inactive)
growth [14]: -34.4% (active)
growth [15]: -16% (active)
growth [16]: 4.52% (active)
growth [17]: -100% (active)
growth [18]: -64.3% (active)
growth [19]: -79.5% (active)
growth [20]: -66.5% (active)

COc1ccc(OC)c(-c2c(C#N)c(-c3ccc(Cl)cc3)nc3c2c(-c2ccccc2)nn3-c2ccccc2)c1
growth [1]: 99.1% (inactive)
growth [2]: 97.7% (inactive)
growth [3]: 101% (inactive)
growth [4]: 101% (inactive)
growth [5]: 101% (inactive)
growth [6]: 96% (inactive)
growth [7]: 109% (inactive)
growth [8]: 98.8% (inactive)
growth [9]: 100% (inactive)
growth [10]: 101% (inactive)
growth [11]: 105% (inactive)
growth [12]: 109% (inactive)
growth [13]: 85.1% (inactive)
growth [14]: 100% (inactive)
growth [15]: 98.7% (inactive)
growth [16]: 92% (inactive)
growth [17]: 110% (inactive)
growth [18]: 90.7% (inactive)
growth [19]: 94.4% (inactive)
growth [20]: 105% (inactive)

Cc1cc(C(=O)c2ccccc2)c(C)c2c1[nH]c1ccc(Cl)cc12
growth [1]: 1.86% (active)
growth [2]: 11.9% (inactive)
growth [3]: 33.7% (inactive)
growth [4]: 30.6% (inactive)
growth [5]: 18.9% (inactive)
growth [6]: 22.8% (inactive)
growth [7]: 6.92% (active)
growth [8]: -14.9% (active)
growth [9]: 66.1% (inactive)
growth [10]: 19.6% (inactive)
growth [11]: 7.78% (active)
growth [12]: 5.31% (active)
growth [13]: -10.1% (active)
growth [14]: 52.3% (inactive)
growth [15]: 20.8% (inactive)
growth [16]: 23.8% (inactive)
growth [17]: 2.39% (active)
growth [18]: 54.9% (inactive)
growth [19]: 10.2% (inactive)
growth [20]: 59.1% (inactive)

O=C1N=c2cc3c(cc2=C/C1=C/c1sc(=S)n(CCc2ccc(O)cc2)c1O)OCCO3
growth [1]: 80.6% (inactive)
growth [2]: 6.11% (active)
growth [3]: 36.7% (inactive)
growth [4]: 24.8% (inactive)
growth [5]: 92.9% (inactive)
growth [6]: 91.7% (inactive)
growth [7]: 101% (inactive)
growth [8]: 95.8% (inactive)
growth [9]: 90.3% (inactive)
growth [10]: 27.8% (inactive)
growth [11]: 9.98% (active)
growth [12]: 21.2% (inactive)
growth [13]: 61.4% (inactive)
growth [14]: 22.9% (inactive)
growth [15]: 17.8% (inactive)
growth [16]: 41.4% (inactive)
growth [17]: 83.3% (inactive)
growth [18]: 20.7% (inactive)
growth [19]: 3.28% (active)
growth [20]: 38.7% (inactive)

CCCCn1c(=O)c2c(nc3n2CCCN3CCc2ccc(OCC(=O)NCCN(CC)CC)cc2)n(CCCC)c1=O
growth [1]: 66.1% (inactive)
growth [2]: -6.6% (active)
growth [3]: -52.9% (active)
growth [4]: 14.4% (inactive)
growth [5]: 47.2% (inactive)
growth [6]: 63.2% (inactive)
growth [7]: -22.3% (active)
growth [8]: 54.7% (inactive)
growth [9]: -39% (active)
growth [10]: -79.2% (active)
growth [11]: 1.38% (active)
growth [12]: 5.96% (active)
growth [13]: 44.6% (inactive)
growth [14]: 65.3% (inactive)
growth [15]: 24.6% (inactive)
growth [16]: 47.7% (inactive)
growth [17]: 28.3% (inactive)
growth [18]: 20.7% (inactive)
growth [19]: 11% (inactive)
growth [20]: -36.4% (active)

O=C(/C=C/c1c(Cl)nc2sccn12)c1ccc(F)c(F)c1
growth [1]: 96.1% (inactive)
growth [2]: 48.1% (inactive)
growth [3]: 113% (inactive)
growth [4]: 81.8% (inactive)
growth [5]: 69.7% (inactive)
growth [6]: 81.4% (inactive)
growth [7]: 91.9% (inactive)
growth [8]: 96.5% (inactive)
growth [9]: 73.9% (inactive)
growth [10]: 87.2% (inactive)
growth [11]: 90.4% (inactive)
growth [12]: 87% (inactive)
growth [13]: 60.4% (inactive)
growth [14]: 87.9% (inactive)
growth [15]: 90.7% (inactive)
growth [16]: 78.8% (inactive)
growth [17]: 66.4% (inactive)
growth [18]: 68.7% (inactive)
growth [19]: 92% (inactive)
growth [20]: 96% (inactive)

Cc1ccc(/C=C/c2c(C(=O)/C=C/c3ccc(Cl)cc3)c(C)nc3ccccc23)cc1
growth [1]: -38.8% (active)
growth [2]: 5.31% (active)
growth [3]: -31.2% (active)
growth [4]: -24.2% (active)
growth [5]: -66.4% (active)
growth [6]: 38.1% (inactive)
growth [7]: -29.3% (active)
growth [8]: -85.5% (active)
growth [9]: 8.99% (active)
growth [10]: -0.212% (active)
growth [11]: -39.9% (active)
growth [12]: 8.51% (active)
growth [13]: 68.8% (inactive)
growth [14]: -21.4% (active)
growth [15]: -36.9% (active)
growth [16]: 11.6% (inactive)
growth [17]: -40.6% (active)
growth [18]: -32.8% (active)
growth [19]: -91% (active)
growth [20]: -55% (active)

COc1ccc(NC(=O)CSc2nc(C)c(C(C)=O)n2-c2ccc([N+](=O)[O-])cc2)cc1
growth [1]: 113% (inactive)
growth [2]: 96.6% (inactive)
growth [3]: 91.3% (inactive)
growth [4]: 80.3% (inactive)
growth [5]: 84.9% (inactive)
growth [6]: 108% (inactive)
growth [7]: 89% (inactive)
growth [8]: 102% (inactive)
growth [9]: 98.4% (inactive)
growth [10]: 94.9% (inactive)
growth [11]: 85.7% (inactive)
growth [12]: 90.8% (inactive)
growth [13]: 90% (inactive)
growth [14]: 85.9% (inactive)
growth [15]: 93.8% (inactive)
growth [16]: 85.3% (inactive)
growth [17]: 91.5% (inactive)
growth [18]: 73.1% (inactive)
growth [19]: 89.7% (inactive)
growth [20]: 89.8% (inactive)

C[C@@]1(CCC#N)[C@H]2CC[C@@H]3[C@H]4[C@H](C(=O)/C=C/c5cccnc5)CC[C@]4(C#N)CC[C@@]3(C)[C@]2(C)CC[C@H]1C(=O)/C=C/c1cccnc1
growth [1]: 81.5% (inactive)
growth [2]: 23.2% (inactive)
growth [3]: 109% (inactive)
growth [4]: 93.4% (inactive)
growth [5]: 69.7% (inactive)
growth [6]: 61.7% (inactive)
growth [7]: 100% (inactive)
growth [8]: 83.7% (inactive)
growth [9]: 67.5% (inactive)
growth [10]: 74.7% (inactive)
growth [11]: 31.5% (inactive)
growth [12]: 24.1% (inactive)
growth [13]: 72.7% (inactive)
growth [14]: 86.9% (inactive)
growth [15]: 64.1% (inactive)
growth [16]: 65% (inactive)
growth [17]: 77.3% (inactive)
growth [18]: 52.4% (inactive)
growth [19]: 17.5% (inactive)
growth [20]: 97.3% (inactive)

N#CC1=C(NC=O)Oc2c(ccc3ccccc23)C1c1ccccc1 (stereo not given)
growth [1]: 41.3% (inactive)
growth [2]: 15.1% (inactive)
growth [3]: 66.8% (inactive)
growth [4]: 31.9% (inactive)
growth [5]: 25.5% (inactive)
growth [6]: 41.3% (inactive)
growth [7]: 29.3% (inactive)
growth [8]: 8.89% (active)
growth [9]: 41.5% (inactive)
growth [10]: 10.2% (inactive)
growth [11]: 30.3% (inactive)
growth [12]: 94% (inactive)
growth [13]: 2.51% (active)
growth [14]: 30.8% (inactive)
growth [15]: 21.6% (inactive)
growth [16]: 18.3% (inactive)
growth [17]: -33.1% (active)
growth [18]: 30.9% (inactive)
growth [19]: 34.1% (inactive)
growth [20]: 60.2% (inactive)
